Screening results (PubChem BioAssay)
Only some compounds are listed: those with a hit (about 21% of all), similar ones and a draw of the others.
Pf growth 48h: inhibits P. falciparum growth in the first generation, 48 h; actives 5.9% (n = 310,000); P. falciparum luciferase growth in erythrocytes, 48 h; AID 504832; Potency, µM (titrated, usually from 28.7 µM), for the others: at the top dose activity change, negative = inhibition, actives largely listed as inhibitors; also: potency is read from the fitted curve at half-maximal effect; % is scaled to controls: 0 for no effect and ±100 for the full control effect
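Compounds are pin-transferred into medium, infected erythrocytes (2% hematocrit, 0.1% parasitemia final) are added, and plates sit one parasite generation at 37 C in 5% CO2. Detection reagent is then added and luminescence measured.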
Pf growth 96h: P. falciparum growth inhibition at 96 hour, primary screen for plastid delayed-death inhibitors; P. falciparum luciferase reporter growth, 96 h; Potency, µM (series often up to 28.7 µM), inactives show top-dose activity change, negative = inhibition, most hits filed as inhibitors; actives 6.9% (n = 320,000); AID 504834; also: potency is read from the fitted curve at half-maximal effect; % is scaled to controls: 0 for no effect and ±100 for the full control effect
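Parasite growth measured via integrated firefly luciferase reporter in P. falciparum. Infected erythrocytes at 2% hematocrit, 0.05% parasitemia final were treated 96 hours at 37 C under 5% CO2, and luminescence was read.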
FBPA Giardia inh: blocks Giardia fructose-bisphosphate aldolase activity. purified Giardia FBPA. AID 2451. actives 0.71% (n = 290,000). Potency, µM (top dose mostly 59.6 µM), without a hit: top-dose activity, negative = inhibition, usual class: inhibitors; also: potency is read from the fitted curve at half-maximal effect; % is scaled to controls: 0 for no effect and ±100 for the full control effect; nearly all actives have a fitted effect of over 55% in size
Target sequence (A8B2U2 whole entry, looked up): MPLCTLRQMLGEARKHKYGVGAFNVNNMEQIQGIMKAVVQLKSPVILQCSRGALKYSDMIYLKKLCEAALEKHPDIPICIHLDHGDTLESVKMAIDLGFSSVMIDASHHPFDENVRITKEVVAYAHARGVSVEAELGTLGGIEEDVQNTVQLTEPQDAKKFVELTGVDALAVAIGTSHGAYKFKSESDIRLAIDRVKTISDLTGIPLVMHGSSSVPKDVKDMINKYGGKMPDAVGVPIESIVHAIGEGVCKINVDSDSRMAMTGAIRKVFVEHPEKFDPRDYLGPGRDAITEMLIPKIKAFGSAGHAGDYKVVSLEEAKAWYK
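40 nM FBPA preincubated 10 min at RT with compound (up to 57.5 uM final), then substrate plus GAPDH/TPI/NAD/arsenate coupling and diaphorase/resazurin added. Fluorescence read after 20 min at RT, 525/598 nm.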
NS1 inh: inhibitors of influenza NS1 protein function; actives 0.4% (n = 270,000); Potency, µM (highest dose often 46.1 µM), for the others: top-dose activity, positive = more growth; calls by dose curve; also: potency is read from the fitted curve at half-maximal effect; actives are rising curves; nearly all actives have a fitted effect of over 50% in size
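OD600 was taken as the measure of yeast growth restored by compound in an NS1-expressing S. cerevisiae strain. Cells had been washed out of glucose medium and diluted 1:100 into galactose -URA medium, pH 6.0.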
CHX counter: affects cycloheximide protein synthesis inhibition readout, counter-screen. cell reporter, cycloheximide protein synthesis inhibition counterscreen. max response, %. actives 12% (n = 300,000). AID 2314; in the data active = max response mostly above about 13%, no sharp cut-off; inactive = mostly below about 14%; also: read at 38.3 µM for the half of the compounds with a filed dose; 0% is about no effect
Shiga toxin inh: blocks Shiga toxin action in Vero cells | Vero cells, Shiga toxin protein synthesis inhibition reporter | inhibition, % at 38.7 µM | actives 9.2% (n = 290,000) | AID 2315; in the data active = inhibition mostly above about 28%, no sharp cut-off; inactive = mostly below about 43%; also: 0% is about no effect
* = called active by the depositor; i = inactive; ? = inconclusive; . = not tested or not shown; [ ] = dose if it differs, or a comment. Unless noted, calls follow the shape of the dose curve; as a rule, active = well fitted curve in the direction sought with a large enough effect; inconclusive = small, poorly fitted or top-dose-only effect, or another doubt; inactive = no such curve, though single readings can be large; an effect the other way counts as inactive or inconclusive.

SMILES	Pf growth 48h	Pf growth 96h	FBPA Giardia inh	NS1 inh	CHX counter	Shiga toxin inh
CC12CCC3C(CC=C4CC(O)CCC43C)C1C/C(=C\c1ccccc1F)C2=O (configuration not stated)	?	5.9µM*	8%	9%	-5	-19
CCCCOc1ccc(CNC(=S)N/N=C/c2ccc(OC)c(OC)c2)cc1	.	4.7µM*	-10%	30%	18	24
Cc1cc(NC(=O)C(C)SCC(=O)Nc2ccc(Br)cc2Br)no1 (configuration not stated)	?	-1%	.	.	.	.
CN(C)/C=C/C(=O)c1ccc(S(=O)(=O)c2ccccc2)cc1	-21%	?	9%	.	10	34
CN(C)c1ccc(/C=N/NC2=NS(=O)(=O)c3ccccc32)cc1	?	-2%	?	-6%	-3	-3
O=C1c2cccc3cccc(c23)C(=O)N1CC1CCN(CC(O)COCc2ccc3c(c2)OCO3)CC1 (configuration not stated)	9.3µM*	?	4%	-3%	-3	-4
COCC(=O)N1CCC(Oc2ccc(C(=O)N(C)C(C)c3ccon3)cc2)CC1 (configuration not stated)	24%	90%	-6%	-1%	9	9
CN(C)[C@@H]1C(=O)C(C(N)=O)=C(O)[C@@]2(O)C(=O)C3=C(O)c4c(O)cccc4[C@@](C)(O)C3C[C@@H]12 (some centres not stated)	7.4µM*	2.1µM*	.	.	.	.
Cc1cc(C)cc(N(CC(=O)NCC2CCCO2)C(=O)CCC(=O)Nc2nccs2)c1 (configuration not stated)	14%	17%	.	6%	-7	-5
C#CCCCO/N=C1/C[C@@H](O)[C@@H](O)[C@@H]2[C@H]3C(=O)N(c4ccc(F)cc4F)C(=O)[C@@H]3CC[C@@H]12	.	.	4%[12.9 µM]	.	.	.
O=C(Nc1ccccc1)C1CCCCC1	-14%	-16%	0%	2%	6	5
O=C(NCC1CCCO1)C(c1cccs1)N(Cc1ccccc1Cl)C(=O)c1ccc(-c2ccccc2)[nH]1 (configuration not stated)	5.2µM*	19%	2%	26%	1	-6
CCOC(=O)Cn1nc(C)c(-c2ccccc2)c1N	-9%	4%	13%	-9%	10	39
Cc1cc(C(=O)Nc2cccnc2)cs1	62%	14%	1%	-9%	12*	15
COc1ccc(C(=O)[C@H](Br)[C@H](Br)C(=O)O)cc1	.	.	.	-56%	.	.
CCOC(=O)c1[nH]c2c(c1C)C(=O)CC(c1ccco1)C2 (configuration not stated)	13µM*	14%	1%	-15%	6	9
Nc1ccc(C(=O)N/N=C/c2cn(Cc3ccccc3)c3ccccc23)cc1	0%	?	1%	1%	17*	16
COc1ccc(C(CCNCc2ccc(OC(C)C)cc2)c2ccccc2OC)cc1 (configuration not stated)	12µM*	12µM*	0%	4%	-5	-4
COc1ccc(/C=C/C(=O)Oc2ccc(/C=N/NC(=O)c3ccncc3)cc2)cc1	?	-11%	-5%	22%	5	-13
O=C(NCC1CCCO1)c1ccc(S(=O)(=O)N2CCC(c3nc4ccc(Cl)cc4[nH]3)CC2)cc1 (configuration not stated)	13µM*	-26%	-21%	-18%	-3	-1
O=C(NN1CCN(Cc2ccccc2)CC1)c1ccc(N2CCOCC2)c([N+](=O)[O-])c1	9%	-2%	-8%	.	-3	26
COC(=O)C1=C(C)NC(=O)CC1c1cccc(Cl)c1Cl (configuration not stated)	5.2µM*	?	-2%	-23%	-6	-9
Nc1[nH]ncc1N=Nc1ccc(Cl)cc1	.	82%	0%	-62%	55*	98*
COc1ccc(-c2nn(-c3ccccc3)cc2C(=O)NC(=S)N2CCOCC2)cc1OC	95%	-11%	.	.	.	.
O=C(O)C(Cc1ccccc1-c1ccccc1)C(=O)O	19%	58%	7%	-11%	-2	-3
CS(=O)(=O)c1ncc(CO)n1Cc1ccccc1	4%	11%	-1%	6%	-4	-15
Cc1ccc(N(C)C(=O)Oc2ccc(C(=O)c3ccc(Cl)cc3)cc2)cc1	-5%	4.7µM*	-1%	13%	10	14
CC(=O)C1CCC2C3CC=C4CC(O)CC[C@@]4(C)C3CC[C@]12C (some centres not stated)	.	.	3%	.	.	.
C#CCNC(=O)C1=C[C@@H](c2csc3ccccc23)C[C@@H](OCc2ccc(CO)cc2)O1	?	5.2µM*	-5%	3%	-2	-4
